Measured values: PubChem BioAssay (EPA / NIEHS)
Several values for one entry are separate records, joined by “and”; a condition that tells them apart may be missing. Equal entries are not always repeated. A structure can be active in one record and inactive in another. Activity calls are given as the source filed them. How the source made its calls: active means hit-call score of the fitted dose curve at least 0.9, where 1 is the maximum; inactive means score below 0.9.

Each compound was assayed on Vascular endothelial growth factor receptor 2 (Homo sapiens) (UniProt P35968) (assay: BSK_4H_VEGFRII: BioMAP Diversity Plus: 4H Assay for Vascular endothelial growth factor receptor 2 (VEGFR2) Biomarker Activity (AID 2283031)). Details: primary human endothelial cells (HUVEC); actives raise or lower the signal.
Procedure: BSK_4H is a cell-based, multiplexed-readout assay that uses umbilical vein endothelium, a human vascular primary cell, with measurements taken at 24 hours after chemical dosing in a 96-well plate.BSK_4H_VEGFRII is an assay component measured in the BSK_4H assay. It measures VEGFRII antibody related to regulation of gene expression using ELISA technology.Data from the assay component BSK_4H_VEGFRII was analyzed into 1 assay endpoint. This assay endpoint, BSK_4H_VEGFRII, was analyzed with bidirectional fitting relative to DMSO as the negative control and baseline of activity. Using a type of binding reporter, gain or loss-of-signal activity can be used to understand changes in the signaling as they relate to the gene KDR. Furthermore, this assay endpoint can be referred to as a primary readout, because this assay has produced multiple assay endpoints where this one serves a signaling function. To generalize the intended target to other relatable targets, this assay endpoint is annotated to the kinase intended target family, where the subfamily is receptor tyrosine kinase.
The levels of cell surface (or secreted, indicated by the prefix "s") biomarker endpoints were measured by ELISA. Overt cytotoxicity to cells in confluent adherent cultures (all systems other than the BT system) was assessed by measuring total protein levels using sulforhodamine B (SRB) staining in parallel cultures at the time of biomarker measurements, indicated as SRB endpoints. For proliferation assays for adherent cell types, individual cell types are cultured at sub-confluence and relative cell numbers quantified by SRB staining at time points optimized for each system (48 h: 3C and CASM3C systems; 72 h: BT and HDF3CGF systems; 96 h: SAg system). SRB was performed by staining cells with 0.1% SRB after fixation with 10% TCA and reading wells at 560 nm.Viability and proliferation of PBMC (T cells) was quantified by Alamar Blue reduction for the SAg and BT systems. For PBMC viability (referred to as PBMC Cytotoxicity within the assay endpoint names), cells were plated (75,000/well in a 96-well plate) and then chemical samples added for 1 h before addition of activators, SEB and TSST-1 (20 ng/mL final concentration each). Cells were incubated for 90 h. Then, Alamar Blue (20 uL/well) (Invitrogen, Cat DAL1100) was added for 6 h, and the plates were read with a fluorescence microplate reader at 546/580 nm (excitation/emission). For PBMC proliferation, cells were plated and activated as above but incubated for only 16 h prior to addition of Alamar Blue. Plates were read after 6 h.

| SMILES | outcome | AC50 |
| --- | --- | --- |
| O=C(C(=O)c1ccccc1)c1ccccc1 | inactive | – |
| CCC[Si](OC(C)=O)(OC(C)=O)OC(C)=O | inactive | – |
| CC(C)CC(=O)CC(C)CC(C)C (stereo not given) | – | 32.6 µM (active) |
| CC(C)C1OCCN1CCOC(=O)NCCCCCCNC(=O)OCCN1CCOC1C(C)C (stereo not given) | inactive | 33 µM (active) |
| COc1cc(CNC(=O)CCCC/C=C/C(C)C)ccc1O | inactive | – |
| Oc1cccc2ccccc12 | inactive | – |
| CCCCC(CC)COC(=O)C=Cc1ccc(OC)cc1 (stereo not given) | inactive | 31.7 µM (active) |
| COc1ccc(C(=O)c2ccccc2O)c(O)c1 | inactive | – |
| C1CN(CCOCCN2CCOCC2)CCO1 | inactive | – |
| Cc1cc(-n2nc3ccc(Cl)cc3n2)c(O)c(C(C)(C)C)c1 | inactive | – |
| COc1ccccc1Oc1c(NS(=O)(=O)c2ccc(C(C)(C)C)cc2)nc(-c2ncccn2)nc1OCCO | inactive | – |
| Cc1cccnc1 | inactive | – |
| CN(C)CCC(c1ccc(Cl)cc1)c1ccccn1 (stereo not given) | inactive | – |
| CC[N+](CC)(CC(=O)Nc1c(C)cccc1C)Cc1ccccc1 (tested in a mixture with another compound) | inactive | – |
| Sc1nc2ccccc2s1 | inactive | – |
| CCC(C)=NO | inactive | – |
| CC[N+](CC)(CC(=O)Nc1c(C)cccc1C)Cc1ccccc1 | inactive | – |
| OC(C(F)(F)F)(C(F)(F)F)C(O)(C(F)(F)F)C(F)(F)F | – | 30 µM (active) and 20.5 µM (active) |
| O=[N+]([O-])c1cc(S(=O)(=O)Nc2ccccc2)ccc1Nc1ccccc1 | inactive | 32.6 µM (active) |
| CCCCCCCCCC/C=C/C1CC(=O)OC1=O (stereo not given) | inactive | – |
| CCCCCCCCCCCCCCCCCC[N+](C)(C)C | – | 1.23 µM (active) |
| CN(C)c1ccc(C(c2ccccc2)c2ccc(N(C)C)cc2)cc1 | – | 5.36 µM (active) |
| CCCCCCC(O)CCCCCCCCCCC(=O)OC (stereo not given) | inactive | – |
| CCCCCCCCCCC1CO1 (stereo not given) | – | 34.7 µM (active) |
| Cc1c(C(N)=O)cc([N+](=O)[O-])cc1[N+](=O)[O-] | inactive | – |
| CN(C)Cc1cc(C(C)(C)C)c(O)c(C(C)(C)C)c1 | inactive | – |
| COC(=O)/C=C\C(=O)OC | inactive | – |
